From PubChem BioAssay
NALP1 inh – NALP1 inflammasome inhibitors in reconstituted yeast, colorimetric, S. cerevisiae, triplicate retest. S. cerevisiae NALP1/ASC/caspase-1 growth, X-gal OD620, 72 h. inhibition, % at 10 µM. 280,000 compounds, 0.61% hits. AID 2071, 2009; in the data active = inhibition mostly above about 24%, no sharp cut-off; inactive = mostly below about 32%
tim23-1 inh – growth inhibitors of tim23-1 mutant yeast, primary screen, luminescence, uHTS | S. cerevisiae tim23-1 growth, BacTiter-Glo luminescence, 24 h | inhibition, % at 20 µM | 330,000 compounds, 1.3% hits;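 active = growth inhibition of the mutant yeast at or above 50%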;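 note: temperature-sensitive mutant grown at 25 °C; plate controls were DMSO-treated mutant yeast for no effect and medium wells lacking yeast for full effect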
tim10-1 inh – growth inhibitors of tim10-1 mutant yeast, primary screen, luminescence, uHTS. S. cerevisiae tim10-1 ts strain growth, BacTiter-Glo, 24 h. inhibition, % at 20 µM. 330,000 compounds, 2.2% hits. AID 463190, 2010;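 active = inhibition of at least 40%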;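 note: mutant grown at 25 °C; 0% = DMSO wells with yeast and 100% = wells holding no yeast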
TIM10 inh – growth inhibitors of isogenic TIM10 control yeast, primary screen, counter-screen for tim10-1 yeast inhibitor project, luminescence, uHTS | S. cerevisiae TIM10 strain growth, BacTiter-Glo luminescence, 24 h | inhibition, % at 10 µM | 330,000 compounds, 1.4% hits;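 active = inhibition of 40% or more at the single tested concentration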;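 note: wild-type TIM10 isogenic control strain grown at permissive 25 °C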
NLRP3 yeast inh – NALP3 inflammasome inhibitors in reconstituted yeast, primary screen, luminescence, uHTS; Yeast reconstituted NLRP3/ASC/caspase-1, beta-gal luminescence, 24 h; inhibition, % at 10 µM; 330,000 compounds, 0.39% hits; AID 2825, 2010;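 active = inhibition of 50% or more; inactive = inhibition below 50%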;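 note: plate controls were induced DMSO wells for no effect and uninduced yeast grown without galactose for full effect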
tim10-1 conf – growth inhibitors of tim10-1 mutant yeast, confirmation, single concentration, luminescence, S. cerevisiae. inhibition, % at 20 µM. 7,400 compounds, 56% hits. shares compounds with tim10-1 inh. S. cerevisiae tim10-1 ts strain growth, BacTiter-Glo, 24 h. AID 463213, 2010;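 active = inhibition of yeast growth at or above a set limit in either of two repeat tests at 20 µM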;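 note: tim10-1 mutant grown at permissive 25 °C to find synthetic lethal compounds; 0% = DMSO yeast wells and 100% = medium wells without yeast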
tim10 confirm – growth inhibitors of wild-type TIM10 yeast, confirmation, counter-screen for tim10-1 synthetic lethality project, single concentration, luminescence, S. cerevisiae. shares compounds with TIM10 inh. S. cerevisiae tim10 strain growth, BacTiter-Glo luminescence, 24 h. inhibition, % at 10 µM. 4,600 compounds, 63% hits;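 active = inhibition of yeast growth at or above a set limit in either of two replicates at 10 µM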;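 note: this counterscreen used the strain with wild-type TIM10; 0% = yeast with DMSO and 100% = medium wells lacking yeast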
tim23-1 conf – tim23-1 mutant yeast growth inhibitors, confirmation, luminescence, single concentration | S. cerevisiae tim23-1 growth, BacTiter-Glo luminescence, 24 h | shares compounds with tim23-1 inh | 4,400 compounds, 83% hits | AID 463218, 2010 | inhibition, % at 20 µM;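 active = inhibition above about 39% in either of two replicate wells at 20 µM, limit read from the data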;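 note: temperature-sensitive tim23-1 mutant grown at 25 °C; 0% = DMSO wells with yeast and 100% = medium wells without yeast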
* marks the source's active call; other numbers are inactive results; . = no result shown. Hits are enriched below; roughly 4% of the tested compounds scored in any of these assays.

SMILES	NALP1 inh	tim23-1 inh	tim10-1 inh	TIM10 inh	NLRP3 yeast inh	tim10-1 conf	tim10 confirm	tim23-1 conf
N/C(=N\OC(=O)c1cccs1)c1cccnc1	8	5	-22	10	12	.	.	.
N#C/C(=C\c1cc(Cl)ccc1O)C(=O)NC1CCCCC1	-5	31	27	22	20	.	.	.
COc1ccc(N2C(=O)CC(N(CCc3ccc(OC)c(OC)c3)C(=S)Nc3ccccc3)C2=O)cc1 (stereo not drawn)	-1	6	18	14	14	.	.	.
Cc1oc(-c2ccc(Cl)cc2)nc1CN1CCCC(C(=O)NC2CC2)C1 (stereo not drawn)	11	-7	1	-2	5	.	.	.
Cc1ccc(-n2ncc3c2CCCC3NC(=O)c2ccoc2)cc1C (stereo not drawn)	4	26	26	15	7	.	.	.
COc1ccc(/C(O)=C2/C(=O)C(=O)N(c3ccccn3)C2c2ccc(F)cc2)cc1 (stereo not drawn)	8	-6	0	-7	13	.	.	.
CCN(Cc1ccccc1)C(c1ccccn1)c1nnnn1C(C)(C)CC (stereo not drawn)	27	66*	42*	52*	14	47*	51*	55*
C[C@H](CO)N1C[C@H](C)[C@@H](CN(C)Cc2ccc(-c3ccccc3)cc2)Oc2c(NC(=O)Nc3ccc4c(c3)OCO4)cccc2C1=O	.	33	23	3	9	.	.	.
O=C(CCc1ccc(Oc2cc([N+](=O)[O-])cc([N+](=O)[O-])c2)cc1)N1CCCCCC1	5	51*	43*	45*	5	39*	42*	50*
CCOC(=O)N1C(=O)[C@](c2ccc(Cl)cc2)(C(C)C)N1C(=O)OCC	13	61*	42*	39	28	42*	.	56*
O/N=C/c1ccc(OCc2ccccc2)c(Br)c1	16	.	.	.	.	.	.	.
O=C(/C=C/c1ccccc1[N+](=O)[O-])c1ccccc1Br	3	80*	63*	64*	42	73*	70*	79*
O=C(OCc1nnc(-c2ccccc2)o1)c1ccc([N+](=O)[O-])s1	.	56*	57*	79*	20	68*	86*	73*
COc1ccc2c(c1)OC[C@H]1[C@H]2N2C(=O)CNC(=O)[C@@]2(C)[C@H]1c1ccccc1	.	-11	-9	3	3	.	.	.
C#CCn1c2ccccc2c2nc3ccccc3nc21	7	-16	-15	2	4	.	.	.
CCCCN(C(=O)c1ccc2c(c1)OCO2)c1c(N)n(CC(C)C)c(=O)[nH]c1=O	.	47	20	12	13	.	.	.
CCCC#CCN1CCN(C23CC4CC(CC(C4)C2)C3)CC1	10	20	-13	14	10	.	.	.
COC(C/C=C\[C@@H](O)[C@@H](C)OCc1ccccc1)OC	.	19	-2	-4	13	.	.	.
CC(C)(C)c1ccc(/C=C(\C#N)C(=O)NC2CC2)cc1	.	85*	51*	58*	35	78*	65*	51*
CCC(/C=C1\Sc2ccc(OC)cc2N1CCO)=C\c1sc2ccc(OC)cc2[n+]1CCO	27	64*	62*	49*	5	49*	-24	53*
Fc1ccc(Cn2ccc(-c3cnc(-c4ccccc4)s3)n2)cc1	-13	22	-13	-1	23	.	.	.
CC(Cc1cccs1)NC(=O)Nc1ccc(Cl)c(Cl)c1 (stereo not drawn)	1	52*	47*	59*	25	52*	62*	54*
N#C/C(=C\c1ccccc1[N+](=O)[O-])C(=O)NC1CCCCC1	-16	76*	75*	72*	22	84*	83*	73*
N/C(Cc1ccc([N+](=O)[O-])cc1)=N\OC(=O)c1ccccc1F	-5	59*	72*	64*	14	72*	52*	54*
Cc1nn(-c2ccccc2)c(Cl)c1/C=C(\C#N)C(=O)NC(C)C	48	73*	56*	53*	35	72*	56*	60*
